In PubChem BioAssay (NCI):
This is part of a sample that, as a whole, favours compounds with a hit. Of some 79,000 tested, about 15% had one in any assay. Unmarked numbers belong to inactive results. Rule as the data show it: active = growth inhibition above about 70%; inactive = the rest.

Test: NCI Yeast Anticancer Drug Screen. Data for the cln2 rad14 strain (AID 165);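 also: 0% = growth equal to vehicle treated cultures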
Conditions: S. cerevisiae cln2 rad14 strain, at 50.0 µM, active compounds read high
Procedure, shortened: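 Test compounds were added to cln2 rad14 yeast cultures; inhibition of growth was then determined by comparison with vehicle treatment.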

Compound	growth inhibition
C=CCNC(=O)c1ccc(OC)cc1	1.7%
O=C(Nc1cc(-c2ccccc2)[nH]n1)c1ccc(Cl)cc1	-1%
O=[N+]([O-])c1ccc(N=Nc2ccccc2)cc1	21.2%
N=c1c(C(=O)OCc2ccccc2)ncc(CCl)n1O	22.9%
CCOC(=O)c1cc(/C=C/c2ccc(Cl)cc2Cl)on1	-41.1%
CC1NC(=O)NC1CCCCCC(=O)O (stereo not drawn)	12.5%
COc1ccc(C2OC(N)=C(O)C2=O)cc1OC (stereo not drawn)	11.2%
Cc1nc2ccccc2c2nnc(SCC(=O)N(Cc3ccccc3)c3ccccc3)n12	8.25%
Cc1cc(NC(=O)CSCC(=O)O)no1	7.8%
N#CCCc1ccc(O)cc1	1.55%
Cc1cc(N2CCC(N3CCCC3)CC2)nc(/N=C(\N)Nc2ccc(Cl)c(Cl)c2)n1	-3.7%
OC1OC(COC(c2ccccc2)(c2ccccc2)c2ccccc2)C(O)C(O)C1O (stereo not drawn)	14.4%
NC(N)=Nc1cc2ccccc2c2ccccc12	-14%
O=C(/C=C/C(=O)c1ccccc1)c1ccccc1	-31.4%
CSc1[nH]c(=O)ncc1F	-4.15%
CCOC(=O)CNN	9.75%
CCC(C)(C)C1CCC(O)CC1 (stereo not drawn)	-53.5%
Cc1c(O)cccc1O	7.1%
C/C(=C\c1cc(Cl)ccc1OCC(=O)O)[N+](=O)[O-]	26.9%

Compound	growth inhibition
COc1cccc(/C=N/NC(=S)NC2CC3CCC2C3)c1O (stereo not drawn)	-9.9%
Cc1cc(OCCO)cc(C)c1Cl	2.35%
CC(C)CCOC(=O)c1ccccc1	-68.9%
COC(=O)/C=C/C(=O)NC(N)=O	9.95%
O=[N+]([O-])c1ccc(O)c(S(=O)(=O)O)c1	15.7%
O=c1cc(-c2ccccc2)[nH]c(=S)[nH]1	-24.8%
CC(C)C1CCCCC1O (stereo not drawn)	-35.5%
CCOc1ccc(Br)cc1/C=N\N=C\c1cc(Br)ccc1OCC	13.3%
CCCNC(=O)c1ccc(S(N)(=O)=O)cc1	-4.55%
O=C(O)CNC(=O)c1ccccc1	-50.1%
O=C(O)CCC(NC(=O)OCc1ccccc1)C(=O)O (stereo not drawn)	9.55%
O=C(N/N=C/c1ccccc1O)Nc1nn[nH]n1	-7.8%
CC1CCC(C(=O)O)N1 (stereo not drawn)	4.45%
CCCCNC1(C#N)CCN(Cc2ccccc2)CC1	6.75%
O=C1OC(=O)C2C1C1(Cl)C(Cl)=C(Cl)C2(Cl)C2C(=O)OC(=O)C21 (stereo not drawn)	-9.45%
O=C(O)C(Cc1ccccc1)C(=O)O	-33%
CC(C)=NNc1ccc([N+](=O)[O-])cc1[N+](=O)[O-]	25.4%
O=c1[nH]n(-c2ccccc2)c(=O)cc1Cl	-0.3%
C=CCc1cc(C(C)=O)cc(OC)c1O	-16.5%
